Assay results reported in the supplement of paper PMC10338343.
± gives the standard deviation. Whole data set: some 6,600 sequences, median “pre-steady-state target cleavage rate” near 0.07, cut for the highest 2% near 0.72. Only a selection was taken, and the highest values are over-represented in it overall.

Tested on: MIWI (PIWIL1) piRISC loaded with Kctd7 piRNA (30 nt)
Test: pre-steady-state target cleavage rate (min^-1); MIWI and MILI are mouse PIWI proteins and EfPiwi is from a freshwater sponge; tags in brackets are library labels; higher = faster piRNA-guided slicing of the target
Conditions: guide: Kctd7 piRNA 5'p-UGUUAAUCUCUCAGAGAAGGUGACAGUGAU; auxiliary factor: 500 nM mouse GTSF1
Method: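 Cleave-'n-Seq: a library of target RNAs (target site embedded in constant flanks, ACAGCATTCCGCGTTAGTGATATCCG... 5' flank; DNA-blocked outside the site) at 0.1 nM was incubated with 1 nM active mouse MILI or MIWI piRISC (synthetic 5'-monophosphorylated piRNA guide) with or without 500 nM mouse GTSF1 at 33 °C for 1 min to 16 h. Uncleaved targets were sequenced and normalised to non-target controls, and the pooled three trials were fitted to a burst-and-steady-state model to give the pre-steady-state cleavage rate (min^-1; k3 is constrained to at most 1e-4). Sequence is the target site only; target names encode pairing extent (gX:gY) and contiguous / 1-mismatch / 2-mismatch / bulge geometry. Fits with R² ≤ 0 are excluded.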

Sequence	pre-steady-state target cleavage rate
UAGUCAGUCACCAUCUCUGAGAGAUUAACA	0.706 ± 0.04
UAGUGACACACCUUCUCUGAAAGAUUAACA	0.384 ± 0.029
UUCAGUGUCACCUUCUCUGAGAGAUAAACA	0.264 ± 0.033
AUCACUGUCAGCUUCUCUGUGAGAUUAACA	0.237 ± 0.013
UAGUCUGUCACCAUUCUCUGAGAGAUUAACA	0.601 ± 0.03
UACACUGUCACCUUGUCUGAGAGAUUUUGA	1.02 ± 0.24
UUCUCUGUGACCUUCUCUGAGAGAUUAACA	0.491 ± 0.023
UAGACUGUCAUCCUUCUCUGAGAGAUUAACA	0.262 ± 0.023
AUCACUGUCACUUCUCUGAGAGAUUAACA	0.628 ± 0.044
UAGUCUGUCACCUUCUCUGAGAGAUUAACA [g2:g26:cont:t1A]	0.631 ± 0.026
UAGACAGUGACCUUCUCUGAGAGAUUAACA	0.554 ± 0.033
UUCACUGUCACCUUCUCUGAGAGAAAUACA	0.179 ± 0.038
UACACUGUCACUUCUCUGAGAGAUUAACA	0.577 ± 0.038
UAGUGACACACCUUCUCUGAUAGAUUAACA	0.714 ± 0.054
UAGUCUCACACCUUCUCUGAGAGAUUAUGA	0.0207 ± 0.0066
UAGUGAGUCACCUUCUCUGAGAGUAUAUGA	0.0298 ± 0.012
AUCUGUGUCACCUUCUCUGAGAGAUUAACA	0.417 ± 0.025
UAGACUGUCACGCUUCUCUGAGAGAUUAACA	0.563 ± 0.029
AACACUCUCACCUUCUCUGAGAGAUUAACA	0.564 ± 0.035
AUCACGUCACCUUCUCUGAGAGAUUAACA	0.732 ± 0.041
UAGACUGUCACCUUCUCUGAGGAUUAACA	0.00433 ± 0.0033
AUGUCUGUCACCUUCUCUGAGAGAUUAACA	0.604 ± 0.024
AUCGCUGUCACCUUCUCUGAGAGAUUAACA	0.825 ± 0.042
UAGACUCGUCACCUUCUCUGAGAGAUUAACA	0.687 ± 0.041
UUCACUGUCACCAUCUCUGAGAGAUUAAGA	0.134 ± 0.025

Sequence	pre-steady-state target cleavage rate
UAGUGUCACACCUUCUCUGAGAGAUAUUGA	0.00616 ± 0.0033
UUCACUGUCACGUUCUCUCAGAGAUUAACA	0.0729 ± 0.0078
AUCACUGUCACCUGCUCUGAGAGAUUAACA	0.673 ± 0.026
UAGUGACAGACCUUCUCUGAGACAUUAACA	0.039 ± 0.0076
AACACAGUCACCUUCUCUGAGAGAUUAACA	0.736 ± 0.032
UAGUGUCUCACCUUCACUGAGAGAUUAACA	0.276 ± 0.019
AUCACUGUCACCUUCUCUGAGAGUUUAUCA	0.753 ± 0.19
UAAACUGUCACCUUCUCUGAGAGAUUAACA	0.677 ± 0.03
UAGUGACAGUCCCUUCUCUGAGAGAUUAACA	0.611 ± 0.046
AUCACUGUCACCUUCUCUGAGAGAUUUUGA	0.0948 ± 0.023
AUCACUGUCACCAUUCUCUGAGAGAUUAACA	0.741 ± 0.036
UAGUGUGUCAGCUUCUCUGAGAGAUUAACA	0.561 ± 0.032
UAGACUGUCAACUUCUCUGAGAGAUUAACA	0.726 ± 0.049
UAGUGAGUCACCUUCUCUGAGUCUUUAAGA	0.00546 ± 0.0039
AUCACGUGUCACCUUCUCUGAGAGAUUAACA	0.63 ± 0.03
UAGUCUGUCACCUUCUCUGAGAGUUUAACA	0.365 ± 0.053
AUGACUGUCACGUUCUCUGAGAGAUUAACA	0.755 ± 0.054
UACACUGUCACCUUCUCUGAGACAUUUUGA	0.00497 ± 0.0047
UACACUGCUCACCUUCUCUGAGAGAUUAACA	0.623 ± 0.035
UAGACUGUCACCUGCUCUGAGAGAUUAACA	0.77 ± 0.043
AUCACUGUACCUUCUCUGAGAGAUUAACA	0.769 ± 0.051
UUCACUCUCACCUUCUCUGAGAGAUUAACA	0.54 ± 0.028
AUCACUGUCACCUUCUCUGAGGGAUUAACA	0.75 ± 0.041
UUCUCUGUCACCUUCUCUGAGAGAUAUUGA	0.0992 ± 0.024
UAGUCUGUCACCUUCUCUGAGAGAUUAGACA	0.138 ± 0.041

Sequence	pre-steady-state target cleavage rate
UAGUCUGUCACCUUCUCUGAGAGAUAUUCA	0.211 ± 0.045
UAGACUGUCACCAUCUCUGAGAGAUUAAGA	0.112 ± 0.018
UACACUGUCACACUUCUCUGAGAGAUUAACA	0.544 ± 0.023
UACUCUGUCACCUUCUCUGAGAGAUUUUGA	0.0843 ± 0.017
AUCACUGUCACCUUCUCUGAGAGAUUAACG [g2:g30:cont:t1G]	0.713 ± 0.037
UAGUGACACACCUUCACUGAGAGAAUAACA	0.0335 ± 0.0091
AUCUCUGUCACCUUCUCUGAGAGAUUAACA	0.713 ± 0.032
UAGUGAGACACCUUCUCUGAGAGAUUAAGA	0.0909 ± 0.019
UUCACUGUCACCUUCUCUGAGAGUUUUACA	0.559 ± 0.12
UAGUGACAGUCCUUCUCUGAGAGUAUUAACA	0.0116 ± 0.0023
UAGACUGUCAGCUUCUCUGAGAGAUUAAGA	0.0909 ± 0.017
AUCACUAGUCACCUUCUCUGAGAGAUUAACA	0.724 ± 0.04
UUCUCUGUCACCUUCUCUGAGAGUUUAACA	0.517 ± 0.07
UACCCUGUCACCUUCUCUGAGAGAUUAACA	0.638 ± 0.034
UAGUCUGUCACCUUCUCUGAGUGAUUAUCA	0.015 ± 0.0044
UAGUCUGUCACCUUCUCUGAGUGAUUUACA	0.0221 ± 0.0058
UAGUGACACACCAUCUCUGAGAGAAUAACA	0.0218 ± 0.0057
UUCACUGUCUCCUUCUCUGAGAGAUUAACA	0.685 ± 0.036
UAGUGACUCACCUUCUCUGAUAGAUUAACA	0.778 ± 0.035
UAGUCUGUCACGCUUCUCUGAGAGAUUAACA	0.506 ± 0.025
UAGUCUCUCACGUUCUCUGAGAGAUUAACA	0.0195 ± 0.0042
UUCACUGUCACCUUCUCUGAGCGAUUAACA	0.13 ± 0.0091
UUCACUGUCACCUUCUCUCAGAGAUUUACA	0.0958 ± 0.015
UACACUGCCACCUUCUCUGAGAGAUUAACA	0.613 ± 0.035
